Reference: PubChem BioAssay AID1159580 (chemical genetic matrix, 2015)
Where “and” joins values, the source holds several entries; their conditions need not be identical. Equal values may be shown once. The campaign covered roughly 5,500 compounds. About 2,000 (36%) were called active. Not shown: some 18% with an inconclusive outcome. Rule as the data show it: active = normalized growth mostly below about 0.91 (no sharp cut-off); inconclusive = no clear call, values can overlap the other calls; inactive = mostly above about 0.92. The list shows a part of the results.

Experiment: chemical genetic growth profiling, strain panel (AID 1159580);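 also: tested at 20 µM; growth read once vehicle control cultures reached saturation at 30 °C; 1 = growth at the plate median or of vehicle wells; lower values mean less growth of the strain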
Conditions: S. cerevisiae deletion strains, growth OD

Measured: normalized growth

NC[C@H]1O[C@H](O[C@H]2[C@H](O)[C@@H](O[C@H]3O[C@H](CO)[C@@H](O)[C@H](N)[C@H]3O)[C@H](N)C[C@@H]2N)[C@H](N)C[C@@H]1O
inactive: locus YAL013W, strain DEP1, active compounds read low 1 | locus YAL021C, strain ccr4, active compounds read low 0.979 | locus YAL026C, strain drs2, active compounds read low 1.01 | locus YAL030W, strain snc1, active compounds read low 1.01 | locus YBL061C, strain skt5, active compounds read low 1.01 | locus YBR009C, strain hhf1, active compounds read low 1.05 | locus YBR021W, strain FUR4, active compounds read low 1.02 | locus YBR023C, strain chs3, active compounds read low 1.01 | locus YBR171W, strain sec66, active compounds read low 1.01 | locus YBR229C, strain ROT2, active compounds read low 1.01 | locus YBR231C, strain swc5, active compounds read low 0.987 | locus YBR279W, strain paf1, active compounds read low 1.02 | locus YCL011C, strain gbp2, active compounds read low 1.02 | locus YCL016C, strain dcc1, active compounds read low 1.02 | locus YCL029C, strain bik1, active compounds read low 1.02 | locus YCL061C, strain MRC1, active compounds read low 0.994 | locus YCL069W, strain vba3, active compounds read low 1.01 | locus YCR088W, strain abp1, active compounds read low 1.01 | locus YDL005C, strain med2, active compounds read low 1 | locus YDL035C, strain GPR1, active compounds read low 1 | locus YDL040C, strain nat1, active compounds read low 1.02 | locus YDL074C, strain BRE1, active compounds read low 0.971 | locus YDL101C, strain DUN1, active compounds read low 0.997 | locus YDL134C, strain PPH21, active compounds read low 1.01 | locus YDL185W, strain tfp1, active compounds read low 1 | locus YDL192W, strain arf1, active compounds read low 1.01 | locus YDR001C, strain nth1, active compounds read low 1.01 | locus YDR069C, strain doa4, active compounds read low 0.985 | locus YDR101C, strain arx1, active compounds read low 1.02 | locus YDR137W, strain rgp1, active compounds read low 0.99 | locus YDR159W, strain sac3, active compounds read low 0.987 | locus YDR162C, strain NBP2, active compounds read low 1.01 | locus YDR195W, strain ref2 1.01 | locus YDR297W, strain sur2, active compounds read low 1.01 | locus YDR318W, strain mcm21, active compounds read low 1.02 | locus YDR334W, strain swr1, active compounds read low 1.02 | locus YDR335W, strain msn5, active compounds read low 1.01 | locus YDR388W, active compounds read low 1.02 | locus YDR392W, strain spt3, active compounds read low 0.907 | locus YDR502C, strain sam2, active compounds read low 1 | locus YEL003W, strain gim4, active compounds read low 1.03 | locus YEL037C, strain rad23, active compounds read low 1.02 | locus YEL061C, strain CIN8 (second series), active compounds read low 1.02 | locus YEL061C, strain CIN8, active compounds read low 0.988 | locus YER015W, strain faa2, active compounds read low 1.02 | locus YER016W, strain bim1, active compounds read low 1.01 | locus YER110C, active compounds read low 1.01 | locus YER111C, strain swi4, active compounds read low 1.01 | locus YER155C, strain BEM2 (second series), active compounds read low 0.911 | locus YER155C, strain BEM2, active compounds read low 1.02 | locus YER167W, strain BCK2, active compounds read low 1.01 | locus YFR010W, strain ubp6, active compounds read low 1.02 | locus YGL078C, strain dbp3, active compounds read low 1 | locus YGL086W, strain mad1, active compounds read low 0.991 | locus YGL167C, strain pmr1, active compounds read low 1.01 | locus YGL173C, strain kem1, active compounds read low 1.01 | locus YGL227W, strain vid30, active compounds read low 1.01 | locus YGL240W, strain doc1, active compounds read low 0.978 | locus YGL248W, strain PDE1, active compounds read low 0.999 | locus YGL253W, strain hxk2, active compounds read low 1.01 | locus YGR135W, strain pre9, active compounds read low 1.01 | locus YGR252W, strain gcn5, active compounds read low 0.944 | locus YHR013C, strain ard1, active compounds read low 0.952 | locus YHR027C, strain rpn1, active compounds read low 1.02 | locus YHR030C, strain SLT2, active compounds read low 1.01 and 0.98 | locus YHR079C, strain IRE1 (second series), active compounds read low 1.02 | locus YHR079C, strain IRE1, active compounds read low 0.985 | locus YHR094C, strain hxt1, active compounds read low 1.02 | locus YHR129C, strain ARP1, active compounds read low 1.01 | locus YHR142W, strain chs7, active compounds read low 1.03 | locus YHR200W, strain rpn10, active compounds read low 1.01 | locus YIL066C, strain RNR3, active compounds read low 1 | locus YIL073C, strain SPO22, active compounds read low 1.05 | locus YIL125W, strain kgd1, active compounds read low 1 | locus YIR030C, strain dcg1, active compounds read low 1.02 | locus YJL092W, strain hpr5, active compounds read low 1.02 | locus YJL095W, strain BCK1 (second series), active compounds read low 1.04 | locus YJL095W, strain BCK1, active compounds read low 0.985 and 0.999 | locus YJL115W, strain asf1, active compounds read low 1.01 | locus YJL129C, strain trk1, active compounds read low 1 | locus YJL134W, strain LCB3, active compounds read low 1.01 | locus YJL154C, strain vps35, active compounds read low 1.02 | locus YJL164C, strain tpk1, active compounds read low 1.03 | locus YJL166W, strain qcr8, active compounds read low 0.979 | locus YJL168C, strain set2, active compounds read low 1.01 | locus YJL187C, strain SWE1 (second series), active compounds read low 1 | locus YJL187C, strain SWE1, active compounds read low 1.03 | locus YJR043C, strain POL32, active compounds read low 0.98 | locus YJR066W, strain TOR1, active compounds read low 0.951
